This is a sample that favours compounds with a hit; in the whole collection about 10% have one here.
FLuc inh = inhibitors of firefly (Photinus pyralis) luciferase; P08659; purified P. pyralis luciferase, luminescence, biochemical; Potency, µM (series often up to 115 µM), most hits filed as inhibitors; 2.5% of 76,000 active; AID 1347043; further: on the % scale 0 is the no-effect control and ±100 the full control effect; nearly all actives have a fitted effect of over 65% in size
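Purified 10nM P. pyralis luciferase with 10uM D-luciferin and 10uM ATP in 50mM Tris acetate pH 7.5, 10mM Mg acetate, 0.01% Tween-20, 0.05% BSA. qHTS titration; luminescence read by CCD imager.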
HEK cytotox = cytotoxic compounds in HEK 293 cells | HEK 293 viability, ATP luminescence (CellTiter-Glo), 48-72 h | Potency, µM (series often up to 115 µM), without a hit: at the top dose activity change, negative = cytotoxicity, actives largely listed as inhibitors | 6.6% of 94,000 active; further: on the % scale 0 is the no-effect control and ±100 the full control effect; nearly all actives have a fitted effect of over 60% in size
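ATP-coupled CellTiter-Glo luminescence served as viability read-out, recorded 10 min after reagent addition at room temperature. HEK 293 cells, 250 cells/well, had been incubated with pintool-transferred compound for 48 or 72 hr at 37 degree Celsius.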
NIH3T3 tox = cytotoxic compounds in NIH 3T3 cells; 4.3% of 94,000 active; AID 1345082; NIH 3T3 viability, CellTiter-Glo ATP luminescence, 48-72 h; Potency, µM (top dose mostly 96.7 µM), for the others: at the top dose activity change, negative = cytotoxicity, most hits filed as inhibitors; further: on the % scale 0 is the no-effect control and ±100 the full control effect; nearly all actives have a fitted effect of over 55% in size
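Cytotoxicity was measured by CellTiter-Glo ATP luminescence after 48 or 72 h compound exposure at 37 °C. Mouse NIH 3T3 fibroblasts were seeded at 400 cells/well and dosed by 23 nL pin transfer.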
GPT2 inh = blocks human glutamate pyruvate transaminase 2. Q8TD30. Recombinant GPT2, coupled pyruvate oxidase/HRP Amplex Red fluorescence. Potency, µM (top dose mostly 57.7 µM), without a hit: at the highest dose activity change, negative = inhibition, most hits filed as inhibitors. 0.25% of 100,000 active. AID 1671188; further: on the % scale 0 is the no-effect control and ±100 the full control effect; nearly all actives have a fitted effect of over 60% in size
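Inhibition is scored from Amplex Red fluorescence generated when pyruvate oxidase and HRP act on pyruvate released by GPT2. Reactions contain 10ng/uL enzyme, 250uM a-KG and 2mM L-alanine and run 30 min at room temperature.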
NPR1 antag = human Npr1 receptor antagonism; P16066; HEK293 hNpr1 GloSensor cGMP, ANP-stimulated luminescence; Potency, µM (highest dose often 46.3 µM), without a hit: at the highest dose activity change, negative = inhibition, most hits filed as inhibitors; 1.6% of 76,000 active; calls by dose curve; further: on the % scale 0 is the no-effect control and ±100 the full control effect; nearly all actives have a fitted effect of over 60% in size
Target sequence (P16066 whole entry, looked up): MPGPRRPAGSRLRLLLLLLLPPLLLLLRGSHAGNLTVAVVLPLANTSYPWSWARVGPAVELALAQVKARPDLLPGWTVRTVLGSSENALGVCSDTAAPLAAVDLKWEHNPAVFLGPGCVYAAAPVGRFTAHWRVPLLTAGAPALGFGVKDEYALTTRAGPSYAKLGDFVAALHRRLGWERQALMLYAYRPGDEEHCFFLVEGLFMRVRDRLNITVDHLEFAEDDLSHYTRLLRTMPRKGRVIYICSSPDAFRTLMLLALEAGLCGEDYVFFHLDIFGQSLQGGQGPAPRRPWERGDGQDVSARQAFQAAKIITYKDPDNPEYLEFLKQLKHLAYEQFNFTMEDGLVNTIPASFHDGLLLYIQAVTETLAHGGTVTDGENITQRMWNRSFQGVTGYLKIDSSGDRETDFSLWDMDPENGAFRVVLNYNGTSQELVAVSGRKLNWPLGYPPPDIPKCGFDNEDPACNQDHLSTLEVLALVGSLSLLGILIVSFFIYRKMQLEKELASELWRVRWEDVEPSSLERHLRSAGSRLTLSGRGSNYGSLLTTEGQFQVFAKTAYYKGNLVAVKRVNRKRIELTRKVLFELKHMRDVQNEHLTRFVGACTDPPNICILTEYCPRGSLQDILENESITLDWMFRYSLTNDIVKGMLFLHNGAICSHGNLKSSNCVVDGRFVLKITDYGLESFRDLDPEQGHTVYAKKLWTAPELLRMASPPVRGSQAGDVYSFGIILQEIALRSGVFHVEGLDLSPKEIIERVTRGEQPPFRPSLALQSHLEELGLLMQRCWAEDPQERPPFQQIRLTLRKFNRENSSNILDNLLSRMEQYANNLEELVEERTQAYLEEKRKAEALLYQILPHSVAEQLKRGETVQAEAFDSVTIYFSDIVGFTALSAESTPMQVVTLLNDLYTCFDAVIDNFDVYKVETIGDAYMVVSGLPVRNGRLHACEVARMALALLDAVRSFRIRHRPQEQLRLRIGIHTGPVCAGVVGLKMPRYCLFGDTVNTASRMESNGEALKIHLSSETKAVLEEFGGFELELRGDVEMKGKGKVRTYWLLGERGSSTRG
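HEK293 cells stably expressing human Npr1 and cGMP GloSensor pGS-40F, loaded 2 h with 2% GloSensor reagent, given compound 30 min at room temperature. Luminescence read before and 20 min after 0.1 nM hNppA.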
Npr1 antag conf = confirmation of human Npr1 natriuretic peptide receptor antagonists; shares compounds with NPR1 antag; HEK293 hNpr1 cGMP GloSensor luminescence, ANP-stimulated; Potency, µM (titrated, usually from 57.6 µM), inactives show top-dose activity change, negative = inhibition, usual class: inhibitors; 76% of 1,400 active; AID 1347044; calls by dose curve; further: nearly all actives have a fitted effect of over 70% in size
Npr2 selectivity = hNpr2 antagonism, selectivity versus Npr1 | shares compounds with NPR1 antag | HEK293 hNpr2 GloSensor cGMP luminescence, CNP-stimulated | Potency, µM (series often up to 57.6 µM), for inactives: top-dose activity change, negative = inhibition, usual class: inhibitors | 67% of 1,400 active | AID 1347046; calls by dose curve; further: nearly all actives have a fitted effect of over 70% in size
FLuc counter = counter-screen for Npr1 antagonists: firefly luciferase inhibitors; shares compounds with NPR1 antag; purified FLuc enzyme, luminescence, Km substrate; Potency, µM (highest dose often 57.6 µM), for the others: at the highest dose activity change, negative = inhibition, usual class: inhibitors; 0.7% of 1,400 active; further: 0% is about no effect
GloSensor cGMP = control cell line activity, Npr1 antagonist counter-screen; 69% of 1,400 active; shares compounds with NPR1 antag; HEK293 GloSensor cGMP, SNP-stimulated, luminescence; Potency, µM (top dose mostly 57.6 µM), without a hit: at the highest dose activity change, negative = inhibition, usual class: inhibitors; AID 1347051; calls by dose curve; further: on the % scale 0 is the no-effect control and ±100 the full control effect; nearly all actives have a fitted effect of over 70% in size
Starred values were filed as active, the others as inactive; i = inactive; ? = inconclusive; . = not tested or not shown; [ ] = dose if it differs, or a comment. Unless noted, the call rests on the fitted dose curve; in most records, active means well fitted curve in the direction sought with a large enough effect; inconclusive means small, poorly fitted or top-dose-only effect, or another doubt; inactive means no such curve, though single readings can be large; an effect the other way counts as inactive or inconclusive. Potency means the concentration at half of the fitted maximal effect.

SMILES	FLuc inh	HEK cytotox	NIH3T3 tox	GPT2 inh	NPR1 antag	Npr1 antag conf	Npr2 selectivity	FLuc counter	GloSensor cGMP
O=C(c1ccccc1F)N1CCN(C(=O)c2nnn3c2COC(c2ccc(Cl)cc2)C3)CC1 (centres undefined)	i	?	?	2%	14µM*	27µM*	?	2%	?
COC[C@H]1C[C@@H](NC(=O)c2nc3ccccc3s2)[C@H](O)[C@@H]1O	i	-5%[172 µM]	-7%[138 µM]	i	-9%[70.6 µM]	.	.	.	.
O=C1CC2(CCN(C(=O)c3ccccc3)CC2)Oc2ccccc21	i	?	?	-4%[88.5 µM]	2%[70.6 µM]	.	.	.	.
O=C(Nc1cccc(F)c1)C1CCN(c2cc(C(F)(F)F)ncn2)CC1	i	?	?	?	11µM*	22µM*	?	0%	19µM*
COc1ccc(NC(=O)c2cc3n(n2)CC(c2ccc(Br)cc2)OC3)cc1OC (centres undefined)	i	45µM*	?	i	?	?	-25%	-2%	?
COc1cccc(CCC(=O)N2CCC(n3cc(-c4nc(-c5ccccc5)no4)nn3)C2)c1 (centres undefined)	?	?	?	-8%	14µM*	22µM*	24µM*	-29%	22µM*
N#Cc1ccc(CN2CCC3(CC2)CC(=O)c2ccccc2O3)cc1	i	?	?	-14%[88.5 µM]	28µM*	31µM*	35µM*	2%[86.2 µM]	25µM*
N=c1nc(N2CCCCC2)cc(N)n1O	.	.	.	-11%	.	.	.	.	.
Cc1noc(C)c1[S+](=O)([O-])N1CCc2nc(C(C)C)nc(-c3ccc(O)cc3)c2C1	i	?	?	i	-4%	-24%	?	1%[86.2 µM]	8%
CC1(c2ccccc2)N(Cc2ccccc2C#N)C(=O)OC12CCN(Cc1c[nH]c3ccccc13)CC2 (centres undefined)	i	14µM*	22µM*	-12%	?	19µM*	19µM*	0%	-9%
Cc1ccc(C(=O)N2CCOc3ccc(CN4CCc5ccccc5C4)cc3C2)cn1	i	?	-23%	4%	-4%	.	.	.	.
COc1ccc(C(=O)N2CCC(n3cc(-c4nc(-c5ccccc5)no4)nn3)CC2)c(C)c1	i	?	?	5%	?	.	.	.	.
CC(C)(C)CC(=O)N[C@H]1C[C@@H](Cc2cc(CN3CCN(c4ccccc4)CC3)on2)C1(C)C	i	25µM*	?	?	2.8µM*	3.1µM*	3.4µM*	4%	2.4µM*
COC(=O)c1cccc(C(=O)N2CCC(Cc3nc(-c4ccc(OC)cc4)no3)CC2)c1	i	56µM*	?	i	6.3µM*	6.9µM*	8.6µM*	-7%	5.4µM*
Cc1nn2c(c1-c1cccnc1N1CCOCC1)N(C(=O)Cc1cccc(Cl)c1)CCC2	i	4%	?	1%	-21%	-27%	?	0%	7%
COc1cccc(-c2cc(C3CCN(C(=O)c4ccc(Br)cc4)CC3)[nH]n2)c1	i	?	?	5%	?	27µM*	?	3%	?
CCc1cnc(C)nc1N1CCOC(c2ccc(Cl)cc2)C1 (centres undefined)	i	11µM*	?	?	10µM*	14µM*	15µM*	0%	12µM*
COc1cccc(-c2ccccc2NC(=O)C2CCN(Cc3cc(OC)ccc3O)CC2)c1	i	18µM*	?	?	?	24µM*	?	-17%	27µM*
COCCn1c(=O)c(C(=O)N2CCOCC2)nc2cccnc21	.	-1%[172 µM]	-16%[138 µM]	i	.	.	.	.	.
Clc1ccc(C2Cn3nnc(-c4noc(COc5ccccc5)n4)c3CO2)cc1 (centres undefined)	i	?	-9%	i	0%	.	.	.	.
O=C1Cc2c(-c3ccccc3Oc3ccccc3)n[nH]c2CN1CC1CCOCC1	i	-26%[172 µM]	?	-7%[88.5 µM]	-24%[70.6 µM]	.	.	.	.
COCC(=O)NC1CCCc2c1[nH]c1c(Cl)cccc21 (centres undefined)	i	?	-12%	-10%	1%	.	.	.	.
N#Cc1ccc(C(=O)N2CCN(c3cc(-c4ccc(Cl)cc4)[nH]n3)CC2)cc1	i	?	?	i	6.3µM*	9.7µM*	11µM*	4%	6.9µM*
O=C(c1ccc(F)cc1)N1CCC(n2cc(-c3nc(-c4ccccc4)no3)nn2)CC1	i	?	?	i	?	?	?	-17%	24µM*
COc1ccccc1-c1cnc(NC(=O)c2cccnc2)c2c1CCO2	i	-58%[172 µM]	?	5%[88.5 µM]	5%[70.6 µM]	.	.	.	.
SMILES	FLuc inh	HEK cytotox	NIH3T3 tox	GPT2 inh	NPR1 antag	Npr1 antag conf	Npr2 selectivity	FLuc counter	GloSensor cGMP
COC[C@@H]1CN(Cc2c(OC)cccc2OC)C[C@H]1c1ccncc1	i	35µM*	?	i	6.3µM*	15µM*	15µM*	0%	14µM*
COc1ccc(CC(=O)Nc2ccc([C@@H](O)[C@H]3COCC(=O)N3Cc3ccc(C(F)(F)F)cc3)cc2)cc1	i	32µM*	?	-5%	-25%	?	-18%	-1%	-26%
C[C@]1(CO)C2CC[C@@H](O)[C@@H](CC(=O)N3CC[C@@H](O)C3)[C@]2(C)CC[C@H]1OC(=O)Nc1ccc(Cl)c(Cl)c1 (some centres undefined)	i	?	?	0%	0%	.	.	.	.
COc1ccc(C(=O)N2CCC(Cc3nc(-c4ccccc4)no3)CC2)cc1OC	i	?	?	5%	2.8µM*	5.4µM*	6.9µM*	1%	5.4µM*
CC(=O)N1CCCC(C(=O)N2CCC3(CC2)CC(=O)Nc2ccccc2O3)C1 (centres undefined)	.	-10%	-16%	i	.	.	.	.	.
O=C1c2c(nc(CNCc3cccc(Cl)c3)n2Cc2ccccc2)NCCN1CCOc1ccccc1	i	?	?	1%	-29%	?	?	2%	?
CCNC(=O)CC1=CSC2=NC(C)=C(C(=O)Nc3ccccc3)C(c3ccc(F)cc3)N12 (centres undefined)	i	?	-12%	i	?	?	-28%	-2%	-18%
Cc1nn(-c2ccccc2)c2c1C(C1CC1)N(C1CN(C(=O)c3cccc(Cl)c3)C1)C2=O (centres undefined)	.	-23%	-28%	.	.	.	.	.	.

Bioassay records as filed in PubChem.
